Data: PubChem BioAssay (Tox21)
Inconclusive results are not listed. More than one record can exist for a structure, and the calls need not agree. The source made the active and inactive calls. Unless noted, calls follow the shape of the full dose curve.

How the values were obtained:
[1] = Nuclear factor erythroid 2-related factor 2/antioxidant responsive element (Nrf2/ARE) small molecule agonists: qHTS cell viability counter screen in human keratinocytes (AID 1919968; active = well fitted curve in the direction sought with a large enough effect in the repeat runs; an effect the other way counts as inactive or inconclusive; also: nearly all actives have a fitted effect of over 55% in size; also: potency is read from the fitted curve at half-maximal effect)
Method in brief: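 KeratinoSens HaCaT cells, 1,500/well, preincubated 5 h, then exposed to compounds in DMSO for 23 h at 37 C/5% CO2. Viability read as CellTiter-Fluor fluorescence after 1 h, in the same wells as the ARE-luciferase read.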

[2] = Nuclear factor erythroid 2-related factor 2/antioxidant responsive element (Nrf2/ARE) small molecule agonists: luciferase reporter gene qHTS assay in human keratinocytes (AID 1919969); also: nearly all actives have a fitted effect of over 35% in size
[3] = molecular target: Gonadotropin-releasing hormone receptor (Homo sapiens) (UniProt P30968); test: Human gonadotropin-releasing hormone receptor (GnRHR) small molecule agonists, calcium flux assay in GnRHR-HEK293 cells (AID 1920063); also: nearly all actives have a fitted effect of over 35% in size
Method in brief: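 HEK293 cells stably expressing human GnRHR were dye-loaded for 1 h at 37 C. Compound was added in agonist mode and fluorescence (Ex/Em 480/540) recorded kinetically for 3 min. Fifteen concentrations, triplicates.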

[4] = molecular target: KiSS-1 receptor (Homo sapiens) (UniProt Q969F8); test: Human kisspeptin (KISS1R) small molecule agonists, calcium flux assay in KISS1R-HEK293 cells (AID 1920064; active = well fitted curve in the direction sought with a large enough effect in the repeat runs; an effect the other way counts as inactive or inconclusive)
Method in brief: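 HEK293 cells stably expressing human KISS1R were loaded with calcium dye for 1 h at 37 C, then given compound; fluorescence (Ex/Em 480/540) was read kinetically for 3 min. Fifteen concentrations, triplicate.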

[5] = G protein-coupled receptor (GPCR) small molecule agonists, calcium flux assay: HEK293 wild type cell line counter screen (AID 1920065)
Method in brief: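 Wild-type HEK293 cells plated 18 h, loaded with calcium dye 1 h at 37 C, then compounds added in agonist mode (ATP as positive control). Kinetic fluorescence Ex/Em 480/540 recorded 3 min at 1 sec intervals; 15 concentrations, triplicate.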

[6] = p53 small molecule agonists, cell-based qHTS assay with human liver microsomes (AID 1963577);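 also: p53 response element beta-lactamase reporter cells with liver microsomes plus NADPH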
Method in brief: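 p53RE-bla cells; 5 h settle, 37 C/5% CO2; cpd + HLM 0.5 mg/mL + NADPH 0.5 mg/mL (final); 16 h 37 C; LiveBLAzer 2 h RT dark; fluorescence readout.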

[7] = p53 small molecule agonists, cell-based qHTS assay with rat liver microsomes (AID 1963578)
Method in brief: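 Rat liver microsome activation: microsomes 0.5 mg/mL, NADPH 0.5 mg/mL final; p53RE-bla cells, 16 h 37 C; LiveBLAzer readout, 2 h RT dark.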

[8] = p53 small molecule agonists, cell-based qHTS assay with human liver microsomes: qHTS cell viability counter screen (AID 1963579); also: nearly all actives have a fitted effect of over 45% in size; also: potency is read from the fitted curve at half-maximal effect
Method in brief: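 Luminescent CellTiter-Glo read-out, 30 min at room temperature, gauged cytotoxicity in p53RE-bla cells exposed 16 h at 37 C to DMSO-dissolved compounds with metabolic activation by human liver microsomes and NADPH, each 0.5 mg/mL final.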

[9] = p53 small molecule agonists, cell-based qHTS assay with rat liver microsomes: qHTS cell viability counter screen (AID 1963580); also: nearly all actives have a fitted effect of over 45% in size
Method in brief: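 p53RE-bla HCT-116 cells were exposed 16 h at 37 C to compounds with rat liver microsomes (0.5 mg/mL) and NADPH (0.5 mg/mL). Viability was measured in the same wells as ATP content by CellTiter-Glo luminescence.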

[10] = p53 small molecule agonists, cell-based qHTS assay: qHTS cell viability counter screen (AID 1963581); also: nearly all actives have a fitted effect of over 45% in size
Method in brief: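 p53RE-bla HCT-116 cells, compounds added 5 h after plating and incubated 16 h at 37 C. Cytotoxicity measured in the same wells as intracellular ATP by CellTiter-Glo luminescence after 30 min at room temperature.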

[11] = p53 small molecule agonists, cell-based qHTS assay (AID 1963582; active = well fitted activation curve with a large enough effect in the signal ratio in the repeat runs, not every such curve was filed as active; the % refers to the signal ratio)
Method in brief: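 p53RE-bla reporter cells, compounds added in DMSO after 5 h plating, incubated 16 h at 37 C. Beta-lactamase read via 2 h room-temperature LiveBLAzer B/G FRET substrate, fluorescence intensity.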

[12] = molecular target: 5-hydroxytryptamine receptor 2A (Homo sapiens) (UniProt P28223); test: 5-hydroxytryptamine receptor 2A (HTR2A) small molecule antagonists, cell-based qHTS assay (AID 1963586); also: nearly all actives have a fitted effect of over 45% in size
Method in brief: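 Antagonist-mode intracellular calcium assay: DOI (4 nM) added after 5 min compound pre-incubation at room temperature to dye-loaded HTR2A-CHO cells. Fluorescence followed for 3 min, sampled every second.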

[13] = molecular target: 5-hydroxytryptamine receptor 2A (Homo sapiens) (UniProt P28223); test: 5-hydroxytryptamine receptor 2A (HTR2A) small molecule agonists, cell-based qHTS assay (AID 1963587); also: nearly all actives have a fitted effect of over 30% in size
Method in brief: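 CHO cells stably expressing human HTR2A, plated 18 h, loaded with calcium dye 1 h at 37 C. Agonist mode: compounds added and intracellular calcium fluorescence recorded kinetically for 2 min at 1 sec intervals.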

[14] = molecular target: Muscarinic acetylcholine receptor M1 (Homo sapiens) (UniProt P11229); test: Cholinergic receptor muscarinic 1 (CHRM1) small molecule antagonists, cell-based qHTS assay (AID 1963588); also: nearly all actives have a fitted effect of over 40% in size
Method in brief: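 CHRM1-CHO calcium-flux assay, antagonist mode. Cells were seeded 18 h, dye-loaded 1 h at 37 C and given compound for 5 min at RT, then acetylcholine was added at 50nM. FDSS fluorescence was read 3 min; 15 concentrations, three runs.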

[15] = molecular target: Muscarinic acetylcholine receptor M1 (Homo sapiens) (UniProt P11229); test: Cholinergic receptor muscarinic 1 (CHRM1) small molecule agonists, cell-based qHTS assay (AID 1963589); also: nearly all actives have a fitted effect of over 35% in size
Method in brief: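 CHO cells stably expressing human CHRM1 were loaded with calcium dye for 1 h at 37 C, then compound was added in agonist mode. Intracellular calcium fluorescence was followed kinetically at 1 s intervals. Fifteen concentrations were tested in three independent runs.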

[16] = cAMP Responsive Elements (CRE) small molecule agonists, cell-based qHTS assay (AID 1963590)
Method in brief: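 CRE-bla HEK 293T cells, 2,000/well in DMEM with 10% dialyzed FBS and 25 mM HEPES, pre-incubated 18 h at 37 C, then exposed to compound 3 h at 37 C. Beta-lactamase reporter read with LiveBLAzer B/G FRET substrate after 2 h at room temperature.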

[17] = cAMP Responsive Elements (CRE) small molecule antagonists, cell-based qHTS assay (AID 1963591; active = well fitted inhibition curve with a large enough effect in the signal ratio in the repeat runs, not every such curve was filed as active; the % refers to the signal ratio)
Method in brief: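 CRE-bla HEK293T cells plated 18 h, then given compound plus NKH477 at 0.25 uM final for 3 h at 37C. Beta-lactamase reporter read with LiveBLAzer B/G FRET substrate after 2 h at room temperature.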

[18] = molecular target: Beta-2 adrenergic receptor (Homo sapiens) (UniProt P07550); test: Adrenergic beta2 receptor (ADRB2) small molecule antagonists, cell-based qHTS assay (AID 1963592); also: series mostly up to about 92 µM; nearly all actives have a fitted effect of over 50% in size
Method in brief: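 Cells (CHO, stable ADRB2 overexpression) incubated 18-20hr at 37C; compounds added from DMSO; agonist mix (1nM isoproterenol, 100uM IBMX, 25uM Ro-20-1724) added; 0.5hr RT; d2-cAMP and anti-cAMP-cryptate added; 1hr RT; 665/615 nm read.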

[19] = molecular target: Beta-2 adrenergic receptor (Homo sapiens) (UniProt P07550); test: Adrenergic beta2 receptor (ADRB2) small molecule agonists, cell-based qHTS assay (AID 1963593);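 also: CHO cells stably overexpressing human ADRB2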
Method in brief: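 CHO cells stably over-expressing ADRB2 were plated overnight at 37C, then dosed with compounds plus a stimulation mix containing 100uM IBMX and 25uM Ro-20-1724 for 0.5hr at room temperature. cAMP was measured by HTRF competition, 1hr.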

[20] = molecular target: D(2) dopamine receptor (Homo sapiens) (UniProt P14416); test: Dopamine D2 receptor (DRD2) small molecule agonists, cell-based qHTS assay (AID 1963594); also: nearly all actives have a fitted effect of over 35% in size
Method in brief: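 HEK293 cells stably expressing human DRD2, pre-treated with PDE inhibitor Ro20-1724 (0.1 mM final) and compound 10 min at room temperature, then stimulated with NKH477 (200nM […]) for 30 min. cAMP read by HTRF (665/620 nm).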
% is scaled to controls: 0 for no effect and ±100 for the full control effect.

Chain of D(2) dopamine receptor (Homo sapiens) (P14416 whole entry, looked up): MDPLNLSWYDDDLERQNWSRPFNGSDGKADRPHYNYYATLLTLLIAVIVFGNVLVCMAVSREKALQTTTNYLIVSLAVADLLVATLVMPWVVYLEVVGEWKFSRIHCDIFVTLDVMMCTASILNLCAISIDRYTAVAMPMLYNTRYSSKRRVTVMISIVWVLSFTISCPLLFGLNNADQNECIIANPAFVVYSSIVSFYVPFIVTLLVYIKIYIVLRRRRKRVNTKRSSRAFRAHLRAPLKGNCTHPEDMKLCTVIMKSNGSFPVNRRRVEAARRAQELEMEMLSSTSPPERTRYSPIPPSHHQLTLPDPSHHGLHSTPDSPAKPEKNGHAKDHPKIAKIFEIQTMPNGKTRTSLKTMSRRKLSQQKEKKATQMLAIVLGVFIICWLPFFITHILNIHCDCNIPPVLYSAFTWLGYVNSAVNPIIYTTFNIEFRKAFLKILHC
Chain of Beta-2 adrenergic receptor (Homo sapiens) (P07550 whole entry, looked up): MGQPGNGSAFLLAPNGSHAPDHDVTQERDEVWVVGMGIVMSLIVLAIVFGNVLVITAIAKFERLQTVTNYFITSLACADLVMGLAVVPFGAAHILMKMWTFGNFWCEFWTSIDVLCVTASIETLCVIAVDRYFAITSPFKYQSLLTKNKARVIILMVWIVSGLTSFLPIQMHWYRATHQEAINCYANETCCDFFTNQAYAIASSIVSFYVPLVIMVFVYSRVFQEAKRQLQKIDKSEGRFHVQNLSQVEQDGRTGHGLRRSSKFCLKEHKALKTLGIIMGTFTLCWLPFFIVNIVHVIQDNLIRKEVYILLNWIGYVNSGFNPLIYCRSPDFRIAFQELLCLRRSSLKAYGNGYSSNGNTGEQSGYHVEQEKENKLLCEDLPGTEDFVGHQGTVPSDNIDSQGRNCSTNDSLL
Chain of Gonadotropin-releasing hormone receptor (Homo sapiens) (P30968 whole entry, looked up): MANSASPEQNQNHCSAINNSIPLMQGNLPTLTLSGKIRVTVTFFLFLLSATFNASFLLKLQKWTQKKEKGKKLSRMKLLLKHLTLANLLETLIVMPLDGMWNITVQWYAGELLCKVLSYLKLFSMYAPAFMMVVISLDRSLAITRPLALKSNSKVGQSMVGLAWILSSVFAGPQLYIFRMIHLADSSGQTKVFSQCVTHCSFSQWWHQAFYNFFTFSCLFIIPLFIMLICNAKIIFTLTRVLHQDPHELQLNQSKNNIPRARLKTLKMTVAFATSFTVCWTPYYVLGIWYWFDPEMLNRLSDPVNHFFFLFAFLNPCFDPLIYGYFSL
Chain of 5-hydroxytryptamine receptor 2A (Homo sapiens) (P28223 whole entry, looked up): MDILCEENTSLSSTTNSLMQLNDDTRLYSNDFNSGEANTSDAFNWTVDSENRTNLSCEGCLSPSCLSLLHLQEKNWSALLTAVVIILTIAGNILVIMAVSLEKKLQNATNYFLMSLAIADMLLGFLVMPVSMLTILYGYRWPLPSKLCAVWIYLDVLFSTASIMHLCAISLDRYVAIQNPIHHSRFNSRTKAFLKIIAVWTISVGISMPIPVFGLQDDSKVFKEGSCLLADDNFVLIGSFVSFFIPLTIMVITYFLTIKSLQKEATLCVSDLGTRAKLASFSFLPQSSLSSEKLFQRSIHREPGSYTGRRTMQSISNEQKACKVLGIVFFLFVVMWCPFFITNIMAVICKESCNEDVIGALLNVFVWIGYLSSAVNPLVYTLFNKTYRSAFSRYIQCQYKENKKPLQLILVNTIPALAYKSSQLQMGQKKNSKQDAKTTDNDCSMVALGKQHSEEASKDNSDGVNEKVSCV
Chain of Muscarinic acetylcholine receptor M1 (Homo sapiens) (P11229 whole entry, looked up): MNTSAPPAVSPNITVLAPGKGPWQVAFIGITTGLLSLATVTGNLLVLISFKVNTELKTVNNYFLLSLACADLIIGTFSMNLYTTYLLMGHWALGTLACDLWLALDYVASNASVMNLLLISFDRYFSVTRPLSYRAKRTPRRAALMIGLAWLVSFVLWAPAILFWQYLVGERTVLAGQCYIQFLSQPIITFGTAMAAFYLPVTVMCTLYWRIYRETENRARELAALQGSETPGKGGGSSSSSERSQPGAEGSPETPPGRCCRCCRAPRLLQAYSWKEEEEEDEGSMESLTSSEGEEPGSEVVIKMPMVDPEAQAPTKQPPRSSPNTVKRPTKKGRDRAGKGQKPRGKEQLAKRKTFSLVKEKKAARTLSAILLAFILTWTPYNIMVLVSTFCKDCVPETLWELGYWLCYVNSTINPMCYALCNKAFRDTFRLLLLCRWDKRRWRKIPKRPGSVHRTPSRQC
Chain of KiSS-1 receptor (Homo sapiens) (Q969F8 whole entry, looked up): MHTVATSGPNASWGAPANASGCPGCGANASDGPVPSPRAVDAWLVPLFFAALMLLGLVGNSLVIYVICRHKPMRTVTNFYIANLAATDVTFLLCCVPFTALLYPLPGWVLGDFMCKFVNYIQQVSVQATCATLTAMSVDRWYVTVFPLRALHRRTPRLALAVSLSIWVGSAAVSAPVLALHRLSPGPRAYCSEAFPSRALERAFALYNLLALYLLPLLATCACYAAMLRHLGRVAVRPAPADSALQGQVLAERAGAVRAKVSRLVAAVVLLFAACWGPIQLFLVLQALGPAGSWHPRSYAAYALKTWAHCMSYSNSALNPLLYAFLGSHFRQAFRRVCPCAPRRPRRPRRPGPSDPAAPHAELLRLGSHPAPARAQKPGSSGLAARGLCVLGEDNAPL

O=C1CCCCCCCCCCCCCCCO1
inactive: Potency [1] | Potency [2] | Potency [3] | Potency [4] | Potency [5] | Potency [6] | Potency [7] | Potency [8] | Potency [9] | Potency [10] | Potency [11] | Potency [12] | Potency [13] | Potency [14] | Potency [15] | Potency [16] | Potency [17] | Potency [18]

CC(=O)CC(C)(C)C1CCCCC1
inactive: Potency [1] | Potency [2] | Potency [3] | Potency [4] | Potency [5] | Potency [6] | Potency [7] | Potency [8] | Potency [9] | Potency [10] | Potency [11] | Potency [12] | Potency [13] | Potency [14] | Potency [15] | Potency [16] | Potency [17] | Potency [18] | Potency [19] | Potency [20]

CC(C)(C)OCC1CO1 (stereo unspecified)
inactive: Potency [1] | Potency [2] | Potency [3] | Potency [4] | Potency [5] | Potency [6] | Potency [7] | Potency [8] | Potency [9] | Potency [10] | Potency [11] | Potency [12] | Potency [13] | Potency [14] | Potency [15] | Potency [16] | Potency [17] | Potency [18] | Potency [19] | Potency [20]

O=C(O)c1cccnc1C(=O)O
inactive: Potency [1] | Potency [2] | Potency [3] | Potency [4] | Potency [5] | Potency [6] | Potency [7] | Potency [8] | Potency [9] | Potency [10] | Potency [11] | Potency [12] | Potency [13] | Potency [14] | Potency [15] | Potency [16] | Potency [17] | Potency [18] | Potency [19] | Potency [20]

COCCCC/C(=N\OCCN)c1ccc(C(F)(F)F)cc1
inactive: Potency [1] | Potency [2] | Potency [3] | Potency [4] | Potency [5] | Potency [6] | Potency [7] | Potency [8] | Potency [9] | Potency [10] | Potency [11] | Potency [12] | Potency [13] | Potency [14] | Potency [15] | Potency [16] | Potency [17] | Potency [18]

CCNc1cc(O)ccc1C
inactive: Potency [1] | Potency [2] | Potency [3] | Potency [4] | Potency [5] | Potency [6] | Potency [7] | Potency [8] | Potency [9] | Potency [10] | Potency [11] | Potency [12] | Potency [13] | Potency [14] | Potency [15] | Potency [16] | Potency [17] | Potency [18] | Potency [19]

O=C(O)CONC(=O)c1ccccc1
inactive: Potency [1] | Potency [2] | Potency [3] | Potency [4] | Potency [5] | Potency [6] | Potency [7] | Potency [8] | Potency [9] | Potency [10] | Potency [11] | Potency [12] | Potency [13] | Potency [14] | Potency [15] | Potency [16] | Potency [17] | Potency [18] | Potency [19] | Potency [20]

NNc1nncc2ccccc12
active: Potency [1] 30.6 µM | Potency [8] 32.4 µM
inactive: activity change, negative = cytotoxicity [1] -11.5% [at 19 µM] | Potency [3] | Potency [4] | Potency [5] | Potency [6] | Potency [7] | activity change, negative = cytotoxicity [8] -0.157% [at 13.5 µM] | activity change, negative = cytotoxicity [9] 0.405% [at 13.5 µM] | Potency [10] | Potency [11] | activation [16] 0.777% [at 19 µM] | Potency [17] | Potency [18] | Potency [20]
